TROY NFkB inh: inhibitors of TROY-dependent NF-kB signaling. AID 1347056. inhibition, % at 10 µM. Q293 LMP1-TROYcd NF-kB luciferase reporter, 4 h. hit rate 0.98% among 360,000;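 active = compounds whose plate-normalised and pattern-corrected inhibition of the luciferase reporter signal at the single screening dose is 50% or more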
EWS-Fli inh: blocks EWS/Fli oncoprotein-driven transcription | A673 NR0B1-luciferase reporter, viability-normalised | inhibition, % at 12.6 µM | hit rate 0.67% among 350,000 | AID 651661;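 active = mean inhibition of at least 50% after viability correction, with every replicate also passing that limit; inconclusive = mean reaches 50% but only one of two replicates passes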;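 also: firefly luciferase signal divided by Alamar Blue viability fluorescence both relative to DMSO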
PAX8 reporter: lowers PAX8-driven luciferase in RMG-I cells; inhibition, % at 12.6 µM; hit rate 1.2% among 360,000; AID 652154; RMG-I TPO-luciferase reporter, SteadyGlo, 24 h;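 active = mean replicate inhibition at least 60% with every replicate also reaching 60%; inconclusive = only one of the two criteria is met; inactive = mean below 60% and not all replicates reaching 60%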;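 also: luciferase light reporting Pax8 driven TPO promoter activity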
TWEAK Fn14 block: inhibitors of TWEAK-Fn14 interaction signaling. TWEAK-stimulated Fn14 reporter cells, luciferase luminescence, 8 h. inhibition, % at 10 µM. hit rate 2% among 360,000; in the data active = inhibition above about 50%
LGR2 inh: Drosophila LGR2 receptor signaling inhibition; hit rate 0.35% among 380,000; HEK293 LGR2, CRE-luciferase, bursicon-stimulated, 4 h; inhibition, % at 9.99 µM;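 active = drop in luminescence signal, shown as inhibition above about 50% in the replicate tests, limit read from the data, passing the limit was not always enough; inconclusive = probably only some replicates passing the limit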;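 also: agonist challenge used bursicon conditioned medium at about half maximal strength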
LMP1 NFkB inh: Epstein-Barr LMP1 NF-kappaB reporter inhibition; LMP1-induced NF-kappaB luciferase reporter cells, luminescence; inhibition, % at 12.5 µM; hit rate 0.69% among 350,000; AID 504558; in the data active = inhibition above about 41%; inconclusive = no clear call, values can overlap the other calls
Of the large screens only hits and unclear results are named; the others gave an inactive call. Rows were chosen to be rich in hits. Some 3.1% of all compounds tested hit in one or more screens of this group.

Cc1ccc(CN2C(=O)NC(=O)C3(Cc4c(nc5ccccn5c4=O)N4CCCCCC43)C2=O)cc1 (centres undefined)	TROY NFkB inh 87 (no result: EWS-Fli inh, LGR2 inh)
CCOC(=O)c1ccc(-[n+]2c(-c3ccccc3)cc(-c3ccccc3)cc2-c2ccccc2)cc1	none (no result: TROY NFkB inh, EWS-Fli inh, PAX8 reporter, TWEAK Fn14 block, LGR2 inh)
O=C1NC(=O)C2(Cc3ccccc3N3CCCC32)C(=O)N1c1cccc(Cl)c1 (centres undefined)	none (no result: EWS-Fli inh, LGR2 inh)
CC(Cc1ccccc1)NC(=O)NC(C)Cc1ccccc1 (centres undefined)	none (no result: EWS-Fli inh, PAX8 reporter, LGR2 inh)
CC=Cc1ccc2n(c1=O)C[C@@H]1[C@@H](CO)[C@H](C(=O)OC)[C@H]2N1CC1CCCC1 (mixture of isomers)	none (no result: TROY NFkB inh, PAX8 reporter, TWEAK Fn14 block, LMP1 NFkB inh)
O=C(O)C[C@H]1CC[C@@H]2NC[C@H](O)COC[C@H]2O1	none (no result: TROY NFkB inh, TWEAK Fn14 block, LMP1 NFkB inh)
COc1ccc(C[C@H]2NC[C@H](O)[C@H]2OC(C)=O)cc1	TROY NFkB inh 82, EWS-Fli inh 66, PAX8 reporter 103, TWEAK Fn14 block 97, LMP1 NFkB inh 91 (no result: LGR2 inh)
CC1(CCO)CC(C)(CCc2ccccc2)OO1 (centres undefined)	EWS-Fli inh 66.7 (no result: TROY NFkB inh, TWEAK Fn14 block, LGR2 inh, LMP1 NFkB inh)
O=C(O)[C@H]1[C@H](CO)[C@H]2Cn3c(ccc(-c4cccnc4)c3=O)[C@@H]1N2S(=O)(=O)c1ccccc1F	none (no result: TROY NFkB inh, TWEAK Fn14 block, LMP1 NFkB inh)
COc1ccc(OC(=O)N(C)C[C@@H]2OCc3ccccc3-c3c(n(C)c4ccccc34)C(=O)N([C@@H](C)CO)C[C@@H]2C)cc1	none (no result: TROY NFkB inh, TWEAK Fn14 block, LMP1 NFkB inh)
COc1ccc(-n2nnnc2C(c2ccccc2)N2CCC(n3c(=O)[nH]c4ccccc43)CC2)cc1 (centres undefined)	PAX8 reporter 78.4 (no result: LMP1 NFkB inh)
C/C=C(\C)C(=O)N[C@@H](c1ccccc1)[C@@H](O)C(=O)O[C@H]1C[C@@]2(O)[C@@H](OC(=O)c3ccccc3)C3[C@](C)(C(=O)[C@H](OC(C)=O)C(=C1C)C2(C)C)[C@H](O)C[C@H]1OC[C@@]31OC(C)=O (some centres undefined)	EWS-Fli inh 57.7 (no result: PAX8 reporter, LGR2 inh)
c1ccc(-c2cc(-c3ccccc3)[n+](-c3ccccc3)c(-c3ccccc3)c2)cc1	TROY NFkB inh 71, EWS-Fli inh 69, PAX8 reporter 96, TWEAK Fn14 block 86, LGR2 inh 103
O=C(Cc1ccncc1)N1CCCCN2[C@@H](CO)[C@H](c3ccc(C#Cc4ccccc4F)cc3)[C@@H]2C1	none (no result: TROY NFkB inh, TWEAK Fn14 block, LMP1 NFkB inh)
CSCCC(c1nnnn1-c1ccc2c(c1)OCCO2)N1CCC(n2c(=O)[nH]c3ccccc32)CC1 (centres undefined)	PAX8 reporter 93 (no result: LMP1 NFkB inh)
CC(=O)NC(Cc1ccc(N(CCCl)CCCl)cc1)C(=O)O (centres undefined)	none (no result: PAX8 reporter)
O=C(Cc1ccncc1)N1CCCCN2[C@H](CO)[C@H](c3ccc(C#Cc4ccccc4F)cc3)[C@@H]2C1	none (no result: TROY NFkB inh, TWEAK Fn14 block, LMP1 NFkB inh)
CN(C)c1ccc(-[n+]2c(-c3ccccc3)cc(-c3ccccc3)cc2-c2ccccc2)cc1	EWS-Fli inh 53, PAX8 reporter 88, TWEAK Fn14 block 66
CC1C(OC(=O)CCC(=O)NC(C)(C)CO)O[C@H]2OC3(C)CC[C@H]4[C@H](C)CCC1C24OO3 (some centres undefined)	PAX8 reporter 77.4
CC(=O)NC(C)Cc1ccccc1 (centres undefined)	TWEAK Fn14 block 80.9 (no result: TROY NFkB inh, EWS-Fli inh, PAX8 reporter)
C=CCCC[C@@H]1OC(=O)CNC(=O)C([C@@H](C)CC)NC(=O)[C@@H]2CCCN2C(=O)C([C@@H](C)CC)OC(=O)[C@H](Cc2ccccc2)N(C)C(=O)[C@H](C(C)C)NC(=O)C1(C)C (some centres undefined)	none (no result: LMP1 NFkB inh)
COc1cc(C(=O)NN=Cc2ccc(N(CCCl)CCCl)cc2)cc(OC)c1OC	none
CCCCCc1nc2ccccc2c(=O)n1-c1ccccc1[N+](=O)[O-]	none
CCC(=O)N1[C@@H]2c3ccc(-c4ccc(F)cc4)c(=O)n3C[C@H]1[C@H](CO)[C@H]2C(=O)OC	none (no result: TROY NFkB inh, TWEAK Fn14 block, LMP1 NFkB inh)
C[N+]1(C)[C@@H]2CC[C@H]1CC(OC(=O)C(CO)c1ccccc1)C2 (some centres undefined)	LMP1 NFkB inh 80
COc1ccc(-n2nnnc2C(c2cccs2)N2CCC(n3c(=O)[nH]c4ccccc43)CC2)cc1 (centres undefined)	PAX8 reporter 70.8 (no result: LMP1 NFkB inh)
Cc1cccc(C)c1-n1nnnc1C(C1CC1)N1CCC2(CC1)C(=O)NCN2c1ccccc1 (centres undefined)	TROY NFkB inh 75.2 (no result: LMP1 NFkB inh)
CCCNC(=O)N1[C@@H]2c3ccc(-c4ccccc4OC)c(=O)n3C[C@H]1[C@H](CO)[C@H]2C(=O)O	none (no result: TROY NFkB inh, TWEAK Fn14 block, LMP1 NFkB inh)
COC(=O)[C@H]1[C@H](CO)[C@H]2Cn3c(ccc(-c4cccc(C(=O)N(C)C)c4)c3=O)[C@@H]1N2C(=O)NC(C)C	none (no result: TROY NFkB inh, TWEAK Fn14 block, LMP1 NFkB inh)
C[n+]1c(-c2ccccc2)cc(-c2ccc(Cl)cc2)cc1-c1ccccc1	PAX8 reporter inconclusive

Screening results from PubChem BioAssay.
